Laboratory results published in the supplement of paper PMC3545927.
The list shows a part of the results. How many sequences the whole screen found active is unknown.

Target: furin, P09958
Assay: furin cleavage Z-score vs untreated control; higher = more cleavage, active = 3.5 or more, inactive = 1 or less, 8 variable residues between constant flanks
Outline: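 To give the cleavage Z-score, log read counts were set against furin-free reactions, lowess-adjusted and scaled by median absolute deviation. These counts came from PCR adapter-tagged, sequenced DNA released when purified furin cut 8-mer peptides fused to a cDNA oligonucleotide and held on magnetic beads by their N-terminus. Digests were 0.01 ml, 1:10 enzyme:substrate, in 50 mM HEPES pH 7.5 with CaCl2 and NaCl, for 7.5, 15 or 30 min.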

Chain of furin, P09958 (P09958 whole entry): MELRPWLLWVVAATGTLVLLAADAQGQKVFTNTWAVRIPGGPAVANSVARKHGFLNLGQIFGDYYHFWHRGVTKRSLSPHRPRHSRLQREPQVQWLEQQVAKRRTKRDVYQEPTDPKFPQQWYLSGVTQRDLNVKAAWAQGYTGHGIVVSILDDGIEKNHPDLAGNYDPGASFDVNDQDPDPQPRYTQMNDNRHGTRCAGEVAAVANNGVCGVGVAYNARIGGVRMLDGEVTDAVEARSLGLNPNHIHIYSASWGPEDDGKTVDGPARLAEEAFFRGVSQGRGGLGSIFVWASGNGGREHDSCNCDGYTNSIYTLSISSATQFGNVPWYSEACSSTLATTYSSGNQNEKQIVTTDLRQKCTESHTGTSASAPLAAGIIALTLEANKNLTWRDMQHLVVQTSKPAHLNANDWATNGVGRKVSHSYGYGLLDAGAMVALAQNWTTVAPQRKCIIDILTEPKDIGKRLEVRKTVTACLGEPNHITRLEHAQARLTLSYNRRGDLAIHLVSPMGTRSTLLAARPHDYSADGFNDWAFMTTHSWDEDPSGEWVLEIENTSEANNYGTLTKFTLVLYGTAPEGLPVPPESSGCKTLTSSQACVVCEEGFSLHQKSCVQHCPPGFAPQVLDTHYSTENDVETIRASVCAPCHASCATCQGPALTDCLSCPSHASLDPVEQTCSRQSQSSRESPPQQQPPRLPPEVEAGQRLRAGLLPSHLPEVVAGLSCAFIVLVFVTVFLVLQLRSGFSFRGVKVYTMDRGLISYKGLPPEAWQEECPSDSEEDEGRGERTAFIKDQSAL

| Sequence | furin cleavage Z-score (7.5 min) | furin cleavage Z-score (15 min) | furin cleavage Z-score (30 min) |
| --- | --- | --- | --- |
| CASTPCSAHVAGNASASA [HC2570] | 0.366 (inactive) | 0.384 (inactive) | 0.66 (inactive) |
| CASGSWLRDIAGNASASA [HC1147] | -1.83 (inactive) | -1.36 (inactive) | 0.113 (inactive) |
| CAVDFIPVENAGNASASA [HC757] | -0.627 (inactive) | -0.626 (inactive) | -2 (inactive) |
| CAMWERYCRGAGNASASA [FS-1377] | 1.18 | 1.38 | 0.416 (inactive) |
| CAHCSRSKRPAGNASASA [FS-790] | 0.521 (inactive) | 0.407 (inactive) | -1.15 (inactive) |
| CAPNSPSKRGAGNASASA [FS-474] | 0.58 (inactive) | -0.142 (inactive) | 0.811 (inactive) |
| CAVLQRSKRGAGNASASA [FS-1177] | 10.8 (active) | 9.33 (active) | 7.91 (active) |
| CAQQSRSKRGAGNASASA [FS-286] | 7.44 (active) | 8.25 (active) | 7.09 (active) |
| CAVTVRWKRGAGNASASA [FS-313] | 10.9 (active) | 12.2 (active) | 8.51 (active) |
| CAIRMYVGGVAGNASASA [HC475] | -0.513 (inactive) | -1.17 (inactive) | -0.0738 (inactive) |
| CAWHYPPKPCAGNASASA [HC404] | 2.21 | 0.243 (inactive) | -0.391 (inactive) |
| CADSSVLCECAGNASASA [HC917] | -0.488 (inactive) | 0.33 (inactive) | -0.601 (inactive) |
| CAEVVTATWVAGNASASA [HC141] | 0.437 (inactive) | 0.0461 (inactive) | -0.276 (inactive) |
| CAETWKKPDYAGNASASA [HC1310] | -0.221 (inactive) | -1.55 (inactive) | -1.15 (inactive) |
| CAVVCCSMKYAGNASASA [HC2074] | 0.109 (inactive) | 0.25 (inactive) | 0.72 (inactive) |
| CAVVACSMSYAGNASASA [HC2023] | 1.53 | 0.103 (inactive) | 1.35 |
| CASKGRIRRRAGNASASA [FS-1081] | 8.99 (active) | 8.1 (active) | 8.52 (active) |
| CASRSRRRRRAGNASASA [FS-1490] | 8.08 (active) | 8.87 (active) | 7.6 (active) |
| CASRGRRRRRAGNASASA [FS-302] | 4.34 (active) | 2.4 | 4.26 (active) |
| CACVTQTVDFAGNASASA [HC889] | 0.399 (inactive) | -1.73 (inactive) | 0.371 (inactive) |
| CAIPPLNVRGAGNASASA [HC591] | -2.18 (inactive) | -0.0771 (inactive) | -0.417 (inactive) |
| CARTRRHLHDAGNASASA [FS-2615] | 7.74 (active) | 9.2 (active) | 8.75 (active) |
| CARTRRLLDKAGNASASA [FS-2834] | -0.433 (inactive) | -1.53 (inactive) | -0.417 (inactive) |
| CARTRRLLWAAGNASASA [FS-2097] | -0.0202 (inactive) | 0.591 (inactive) | -0.328 (inactive) |
| CARTPRPGEQAGNASASA [FS-2832] | -0.162 (inactive) | -0.138 (inactive) | -0.877 (inactive) |

| Sequence | furin cleavage Z-score (7.5 min) | furin cleavage Z-score (15 min) | furin cleavage Z-score (30 min) |
| --- | --- | --- | --- |
| CAITPRCLVDAGNASASA [HC462] | -0.371 (inactive) | -0.729 (inactive) | -2.3 (inactive) |
| CARTPRGLDDAGNASASA [FS-3110] | 5.13 (active) | 6.18 (active) | 6 (active) |
| CARTRRALSDAGNASASA [FS-3173] | 7.04 (active) | 8.87 (active) | 6.82 (active) |
| CAESTLSTALAGNASASA [HC1329] | -0.324 (inactive) | 0.0602 (inactive) | 1.27 |
| CAEVPCHRPDAGNASASA [HC2411] | -1.49 (inactive) | -0.692 (inactive) | 0.135 (inactive) |
| CAHNGLRDLAAGNASASA [HC641] | -0.235 (inactive) | 0.0336 (inactive) | 0.434 (inactive) |
| CAASSSKKRSAGNASASA [FS-1310] | 1.7 | 1.89 | 0.28 (inactive) |
| CAHNGRKKRSAGNASASA [FS-794] | 12.6 (active) | 13.4 (active) | 9.77 (active) |
| CAILSRKKRSAGNASASA [FS-598] | 13.1 (active) | 11 (active) | 8.58 (active) |
| CADTGYPKRSAGNASASA [FS-1587] | 0.338 (inactive) | -0.532 (inactive) | 2.06 |
| CAEVPCHFPSAGNASASA [HC2367] | 0.277 (inactive) | -0.0294 (inactive) | 0.605 (inactive) |
| CAEVVTSRWVAGNASASA [HC2213] | 0.434 (inactive) | -0.178 (inactive) | 1.55 |
| CATPTVATRDAGNASASA [HC282] | -1.53 (inactive) | 0.0271 (inactive) | -0.971 (inactive) |
| CAEVVTSTWDAGNASASA [HC2251] | -0.232 (inactive) | -0.217 (inactive) | -0.0353 (inactive) |
| CAEAWRSRRDAGNASASA [FS-761] | 5 (active) | 6.16 (active) | 5.62 (active) |
| CAQPSSSRRDAGNASASA [FS-1251] | -0.0806 (inactive) | -1.03 (inactive) | -1.19 (inactive) |
| CATPKRSRRDAGNASASA [FS-202] | 10.5 (active) | 10.4 (active) | 6.86 (active) |
| CAVLTRSRRDAGNASASA [FS-573] | 15.8 (active) | 16 (active) | 10.2 (active) |
| CAWHSRRKRLAGNASASA [FS-210] | 9.83 (active) | 11.7 (active) | 10.6 (active) |
| CALHSRNKRLAGNASASA [FS-607] | 7.17 (active) | 9.47 (active) | 6.69 (active) |
| CAGPIRRKRLAGNASASA [FS-1526] | 11.1 (active) | 11.4 (active) | 9.25 (active) |
| CAGPQRQKKLAGNASASA [FS-1202] | -0.669 (inactive) | -1.47 (inactive) | -0.377 (inactive) |
| CAKPARVSKDAGNASASA [FS-259] | -0.289 (inactive) | -0.617 (inactive) | -0.0479 (inactive) |
| CAKPARRKRLAGNASASA [FS-44] | 8.86 (active) | 9.53 (active) | 10.1 (active) |
| CALHSRPQRLAGNASASA [FS-939] | 0.578 (inactive) | 1.4 | 1.43 |
